Hits are enriched below; roughly 8.7% of the tested compounds scored in any of these assays.
Sfp PPTase inh – Sfp phosphopantetheinyl transferase inhibition; Potency, µM, hits mostly inhibitors; AID 1490; Q9F4F7; 310,000 compounds, 3.5% hits; Biochemical Sfp PPTase activity, qHTS;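 note: the enzyme is Sfp with the accession as filed and its product quenches rhodamine fluorescence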
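Sfp 15 nM + cpd, 15 min RT; start w/ rhodamine-CoA 5 uM, BHQ-2-YbbR 12.5 uM (final); 50 mM Hepes pH 7.6, 10 mM MgCl2, 0.01% NP-40, 0.01% BSA; read 525/598 nm at 0 and 30 min.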
JMJD2A Tudor – inhibitors of human JMJD2A Tudor domain. AlphaScreen JMJD2A-Tudor / H3K4me3 peptide binding. Potency, µM (top dose mostly 114 µM), actives largely listed as inhibitors. 390,000 compounds, 4.4% hits. AID 504339; note: nearly all actives have a fitted effect of over 50% in size
ALOX12 inh – inhibitors of human 12S-lipoxygenase ALOX12; 580,000 compounds, 1.1% hits; purified 12hLO, xylenol orange hydroperoxide absorbance; AID 1671190; P18054; Potency, µM (doses to about 108 µM), hits mostly inhibitors
Target sequence (P18054 whole entry, looked up): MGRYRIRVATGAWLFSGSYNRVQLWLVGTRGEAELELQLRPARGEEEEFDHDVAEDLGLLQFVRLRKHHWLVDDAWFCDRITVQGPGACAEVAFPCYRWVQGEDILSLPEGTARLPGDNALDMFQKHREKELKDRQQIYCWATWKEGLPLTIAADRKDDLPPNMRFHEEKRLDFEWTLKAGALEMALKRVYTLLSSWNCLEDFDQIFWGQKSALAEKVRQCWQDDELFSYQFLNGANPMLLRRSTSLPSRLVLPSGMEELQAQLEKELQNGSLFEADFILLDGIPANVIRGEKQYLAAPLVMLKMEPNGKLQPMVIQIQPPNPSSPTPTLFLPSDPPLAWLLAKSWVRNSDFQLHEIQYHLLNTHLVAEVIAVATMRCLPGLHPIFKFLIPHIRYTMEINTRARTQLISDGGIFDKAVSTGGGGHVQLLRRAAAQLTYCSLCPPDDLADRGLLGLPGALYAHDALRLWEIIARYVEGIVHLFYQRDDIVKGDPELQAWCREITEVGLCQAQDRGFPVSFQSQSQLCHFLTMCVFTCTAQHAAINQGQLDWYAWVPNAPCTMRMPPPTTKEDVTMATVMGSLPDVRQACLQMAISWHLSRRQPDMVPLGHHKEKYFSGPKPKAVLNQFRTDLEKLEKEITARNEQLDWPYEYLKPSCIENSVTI
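Hydroperoxide product was detected by ferrous iron/xylenol orange as the 573 to 405 nm absorbance ratio. Arachidonic acid at 40 uM (final) was turned over for 30 min at room temperature by 150 nM human 12hLO, pH 7.0 Hepes buffer, after 15 min compound preincubation.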
BAZ2B block – BAZ2B (human) inhibition; 360,000 compounds, 4.4% hits; Potency, µM (series often up to 114 µM), most hits filed as inhibitors; AlphaScreen BAZ2B-H3K14Ac peptide displacement; Q9UIF8; note: nearly all actives have a fitted effect of over 60% in size
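Compounds, titrated to a top concentration of 110 uM, were incubated 30 min at room temperature with preformed BAZ2B/acetyl-K14 H3 peptide complex (50 nM each). Proximity signal was measured by AlphaScreen after 20 min with beads.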
G9a block – inhibitors of human histone lysine methyltransferase G9a. Q96KQ7. G9a H3K9 monomethylation, AlphaScreen, 2 h. Potency, µM (top dose mostly 102 µM), hits mostly inhibitors. 350,000 compounds, 8.8% hits. AID 504332; note: nearly all actives have a fitted effect of over 75% in size
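G9a (20 nM) was preincubated 15 min with compound, then reacted 2 h at room temperature with 500 nM biotin-H3K9 peptide and 20 µM SAM. Monomethyl-H3K9 detected by AlphaScreen using anti-H3K9me1 antibody.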
HP1b binding inh – HP1-beta chromodomain-methylated histone interaction inhibition | AlphaScreen HP1-beta / biotin-H3K9me3 peptide binding | Potency, µM (series often up to 114 µM), hits mostly inhibitors | 390,000 compounds, 0.56% hits | AID 540317; note: nearly all actives have a fitted effect of over 70% in size
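AlphaScreen: HP1-beta (50 nM) preformed 30 min with biotin-H3(1-18)K9me3 peptide (50 nM) in PBS pH 7.4, 0.01% Tween-20. Compound added for 30 min at RT, then streptavidin donor/nickel chelate acceptor beads (10 ug/mL) for 30 min.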
Hits are given with their value; - = inactive; ? = inconclusive; . = not tested or not shown; [ ] = another dose, or the depositor's remark. Calls come from the whole dose curve; as a rule, active = well fitted curve in the direction sought with a large enough effect; inconclusive = small, poorly fitted or top-dose-only effect, or another doubt; inactive = no such curve, though single readings can be large; an effect the other way counts as inactive or inconclusive.

SMILES	Sfp PPTase inh	JMJD2A Tudor	ALOX12 inh	BAZ2B block	G9a block	HP1b binding inh
COc1ccc(Nc2nc3ccccc3nc2NS(=O)(=O)c2cccc(Cl)c2)cc1OC	.	.	-	.	.	.
Cc1noc(C)c1S(=O)(=O)N1CCCC1c1cc(C(C)C)no1 (stereo not drawn)	.	.	-	.	.	.
CCOC(=O)c1cc(-c2ccc(OC(F)F)cc2)nc2nc(SC)[nH]c(=O)c12	-	-	-	-	45µM	-
Cc1cc(/C=C2\SC(=S)NC2=O)c(C)n1-c1ccc(O)cc1	45µM	-[11.4 µM]	28µM	40µM	.	?
CCOc1cc(/C=C2\CN(CC)C/C(=C\c3ccc(O)c(OCC)c3)C2=O)ccc1O	-	56µM	?	50µM	28µM	-
CCN1CCN(C(=O)/C=C/c2ccc(C(C)C)cc2)CC1	.	-	-	.	.	-
Cc1onc(-c2c(Cl)cccc2Cl)c1C(=O)NC(=S)Nc1sc2c(c1C(N)=O)CCC(C)C2 (stereo not drawn)	-	?	-	-	44.7µM	-
N=c1c(C(=O)NCc2ccco2)cc2c(=O)n3ccccc3nc2n1Cc1ccc(Cl)cc1	50µM	-	?	-	?	-
COc1ccc(OCc2nc(N)nc(Nc3ccccc3)n2)cc1	-	-	?	-	?	-
CC(C)c1ccccc1OCC(=O)Nc1ccc2[nH]ncc2c1	-	-	-	-	71µM	-
CCc1nnsc1C(=O)N(C)Cc1ccccc1Cl	.	.	-	.	.	.
Oc1cccc(/C=N/NC(=S)NCCN2CCOCC2)c1O	-	22.4µM	-	8.91µM	-[12.7 µM]	-
CCc1noc(CSc2nc(-c3ccco3)nc3ccccc23)n1	.	.	-	.	.	.
CC(C)(CO)NC(=O)c1nc(-c2ccc(COc3ccc4c(c3)OCO4)cc2)no1	.	.	-	.	.	.
CCCC(C)C(=O)Nc1ccc(-c2nc3ccccc3o2)cc1 (stereo not drawn)	.	.	-	.	.	.
CC(C)NC(=O)C[C@@H]1O[C@H](CNC(=O)C2CC2)[C@@H](O)[C@H]1O	.	.	56µM	.	.	.
CCCNC(=O)CN1C(=O)NC(Cc2c[nH]c3ccccc23)C1=O (stereo not drawn)	-	50µM	-	-	-	-
COC(=O)C1C2C=CC3(CN(Cc4ccco4)C(=O)C13)O2 (stereo not drawn)	12.6µM	-	-	-	?	-
CCOc1ccccc1Nc1nc(-c2sc(NC(=O)c3ccc([N+](=O)[O-])cc3)nc2C)cs1	-	.	.	?	?	.
O=C(CN1CCN(S(=O)(=O)Cc2ccccc2)CC1)Nc1cccc(F)c1	.	.	-	.	.	.
CCC(=O)Nc1cc(C)c(O)c(-c2nc3cc(CC)ccc3o2)c1	.	.	-	.	.	.
Cc1cc(C)cc(C(=O)NC2CCN(C(=O)c3cc4c(=O)[nH]c(C)cn4n3)CC2)c1	.	.	-	.	.	.
COc1cccc(Nc2nc3ccccc3nc2NS(=O)(=O)c2cccs2)c1	-	89µM	?	-	-[12.7 µM]	-
Cc1c(-c2ccccn2)c(=O)[nH]n1-c1ccc(F)cc1	-	?	-	50µM	-	-
O=C(O)c1csc(-c2cccs2)n1	-	-	?	-	79.4µM	-
SMILES	Sfp PPTase inh	JMJD2A Tudor	ALOX12 inh	BAZ2B block	G9a block	HP1b binding inh
O=S(=O)(c1ccccc1F)N1CCC(n2cnnc2C2CC2)CC1	.	.	-	.	.	.
Cc1ccccc1C(C)NC(=O)c1nn(C)c(=O)c2ccccc12 (stereo not drawn)	.	.	-	.	.	.
C=CCc1cc(OC)ccc1OCCOCCN1CCc2ccccc2C1	35µM	0.89µM	?	56µM	11µM	?
O=C(/C=C/c1ccc(Br)cc1)c1ccc(NC(=O)c2ccco2)cc1	-	-	-	?	-	-
CN(C)C=Nc1ccccc1I	.	.	-	.	.	.
O=Cc1cn(CC(O)Cn2cc(C=O)c3ccccc32)c2ccccc12	-	-	-	-	-[2.33 µM]	-
C=CCNc1nc(C(=O)OCC(=O)Nc2ccc(S(N)(=O)=O)cc2)cs1	.	?	-	89µM	-	-
CCN(CC#CCC(O)(c1ccccc1)c1ccccc1)C(C)C	?	-	-	-	-	-
C#CCOCCOCCOCCNc1nc(N2CCN(C(=O)CCCCCCCCCCNC(=O)[C@@H](CCC(=O)O)n3cc(CCCCCN)nn3)CC2)nc(N2CCN(C(=O)CCCCCCCCCCNC(=O)[C@H](CO)n3cc(CCCCCN)nn3)CC2)n1	.	?	.	-	-[2.33 µM]	-
COc1ccc(-c2cn3c(C)c(C(=O)Nc4cccc(C)n4)sc3n2)cc1	39.8µM	-	-	-	10µM	-
COc1ccccc1NS(=O)(=O)c1cc(N)ccc1N1CCCCC1	11.2µM	56.2µM	?	?	3.98µM	-
CCCN(CC(=O)Nc1cccc(Br)c1)CC(=O)Nc1ccc(F)c(F)c1F	-	-	-	-	11µM	-
COc1ccc(-c2cc(N3CCN(C(=O)c4ccccc4F)CC3)n[nH]2)cc1	.	.	-	.	.	.
Cn1c(-c2ccc(N)cc2)nc2ccccc21	-	-	-	-	-	-
CC1=C[C@@H](CNC(=O)c2cncnc2)[C@H](C(C)C)C[C@H]1CC(=O)NC1CCCC1	.	.	-	.	.	.
CCn1c(CS(=O)Cc2ccc(Cl)cc2Cl)nnc1SCc1c(Cl)cccc1Cl (stereo not drawn)	-	-	-	-	16µM	-
O=C(CCC(=O)c1cccs1)NCCC(=O)Nc1ccc(F)c(Cl)c1	.	.	50µM	.	.	.
COc1ccc(NC(=O)c2c(NCc3ccc(C)o3)sc3c2CCCCC3)c(OC)c1	.	50µM	?	-	-	-
CCCNC(=O)CN1CCN(c2cc3ccccc3c(Cl)n2)CC1	-	-	?	-	?	-
COc1cccc(-c2ccc3c(n2)c(=O)ncn3CC2CC2)c1	.	.	-	.	.	.
CSc1nc2c(c(=O)n1C)SC(C)C2 (stereo not drawn)	50.1µM	-	-	-	-	-
CCCCOc1ccc(CNC(=O)c2ncoc2-c2cccs2)cc1	.	.	-	.	.	.
CCSc1ccccc1C(=O)NCc1ccc(S(N)(=O)=O)cc1	-	-	-	-	?	-
COc1ccc(NS(=O)(=O)c2cc(NC(=O)c3ccc(Cl)cc3)ccc2N2CCOCC2)cc1	.	-	-	.	.	-
c1ccc(OCCOCCN2CCc3ccccc3C2)cc1	-	-	-	-	-	-
CCOC(=O)c1ccc(-n2c(CN3CCN(CC)CC3)nc3ccc([N+](=O)[O-])cc3c2=O)cc1	-	-	?	.	56µM	-
O=S(=O)(Nc1ccc(Cl)cc1)c1ccc(N2CCOCC2)c(NC(=S)NCCN2CCOCC2)c1	4µM	79µM	?	?	4.5µM	?
CC(C)(Oc1ccc(Cl)cc1)C(=O)Nc1nnc2n1CCS2	.	79.4µM	-	?	-	-
COc1ccc(C(=O)NC(=S)N2CCN(C)CC2)cc1Br	-	-	-	-	44.7µM	-
